Experiments:
[1] = molecular target: T1, Aspartate--tRNA(Asp/Asn) ligase (Mycobacterium tuberculosis (strain ATCC 25618 / H37Rv)) (UniProt P9WFW3); assay: Assay for Asp RNA synthetase-1 from Mycobacterium tuberculosis; type: functional; set-up: scale not given: direction of the effect not stated beside the values; conditions: 30 µM; also: in the data most compounds retested in dose-response had high values
T1 sequence (whole entry): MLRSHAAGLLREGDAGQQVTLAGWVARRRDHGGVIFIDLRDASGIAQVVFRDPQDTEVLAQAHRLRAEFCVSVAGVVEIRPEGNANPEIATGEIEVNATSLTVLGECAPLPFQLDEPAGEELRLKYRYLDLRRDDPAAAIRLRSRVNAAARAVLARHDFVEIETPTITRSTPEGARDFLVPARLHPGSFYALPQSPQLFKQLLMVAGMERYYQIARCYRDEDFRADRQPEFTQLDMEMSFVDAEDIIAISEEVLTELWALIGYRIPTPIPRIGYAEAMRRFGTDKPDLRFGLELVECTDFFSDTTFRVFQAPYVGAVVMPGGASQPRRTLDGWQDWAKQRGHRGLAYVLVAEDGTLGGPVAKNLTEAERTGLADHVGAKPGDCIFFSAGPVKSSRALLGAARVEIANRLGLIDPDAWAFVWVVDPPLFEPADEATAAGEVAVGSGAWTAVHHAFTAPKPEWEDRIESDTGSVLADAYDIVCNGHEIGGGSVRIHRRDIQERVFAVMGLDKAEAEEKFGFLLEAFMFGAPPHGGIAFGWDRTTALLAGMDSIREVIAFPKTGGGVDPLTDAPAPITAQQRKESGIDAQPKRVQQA

[2] = molecular target: Shiga toxin 2 (Escherichia coli O157:H7) (UniProt P09385+P09386); assay: E. coli 0.157:H7 Shiga Toxin SOP - stx2 screening assay; type: functional; set-up: scale not given: direction of the effect not stated beside the values; conditions: 30 µM

Cc1cnn(CC2CCCN2CC(=O)Nc2cc(C)nn2C)c1 (configuration not stated)
Percent Effect [1]: 0.972%
Percent Effect [2]: -20.9%

COc1ccc(OCCNCCn2cccn2)cc1
Percent Effect [1]: 1.29%
Percent Effect [2]: -27.4%

COc1cc(OC)c(C2Nc3cc(Cl)ccc3C3=NCCN32)cc1OC (configuration not stated)
Percent Effect [1]: -6.02%
Percent Effect [2]: -48.2%

CCC(CO)NC(=O)c1ccc2ccc(N(C)CC3CC3)n2c1 (configuration not stated)
Percent Effect [1]: -2.57%
Percent Effect [2]: -33%

O=C(CCc1cscn1)N1CCCC1c1noc(C2CC2)n1 (configuration not stated)
Percent Effect [1]: -1.43%
Percent Effect [2]: 22.4%

CC(C(=O)Nc1ccc(N2CCCC2)nc1)n1ccnc1 (configuration not stated)
Percent Effect [1]: 1.62%
Percent Effect [2]: -37.2%

COc1ccc(C(O)CNC(=O)NCc2csc(C)n2)cc1 (configuration not stated)
Percent Effect [1]: -1.2%
Percent Effect [2]: -23.7%

CC(CN1CCN(C)CC1)NC(=O)c1cc(Cl)c2c(c1)OCO2 (configuration not stated)
Percent Effect [1]: 3.29%
Percent Effect [2]: -0.562%

CC(C)N(C)C(=O)C1=NOC2(CCN(C(=O)c3ccncc3)C2)C1 (configuration not stated)
Percent Effect [1]: -1.05%
Percent Effect [2]: -7.21%

COCC1c2nnn(CC3CC3)c2CCN1C(=O)c1cccc(F)c1 (configuration not stated)
Percent Effect [1]: -5.71%
Percent Effect [2]: 7.97%

CCOCC1CN(Cc2ccc(OC)cc2)Cc2nn(C)cc21 (configuration not stated)
Percent Effect [1]: 11.4%
Percent Effect [2]: -5.58%

Cc1cc(NC(=O)CN2CCCC2c2noc(C3CC3)n2)no1 (configuration not stated)
Percent Effect [1]: 0.92%
Percent Effect [2]: -26.9%

Cc1ccccc1C(=O)CN1C(=O)c2ccccc2CS1(=O)=O
Percent Effect [1]: 0.881%
Percent Effect [2]: -11.1%

COCc1n[nH]/c(=N/C(=O)COc2cnc(C)cc2O)s1
Percent Effect [1]: -2.13%
Percent Effect [2]: -48.9%

Cc1ccc(C)c(C(C(=O)O)N2CCCN(Cc3ccccn3)CC2)c1 (configuration not stated)
Percent Effect [1]: -3.28%
Percent Effect [2]: 2.34%

O=C1CC(c2ccncc2)C2(CCN(C(=O)c3ccc[nH]3)CC2)N1 (configuration not stated)
Percent Effect [1]: -0.81%
Percent Effect [2]: -8.09%

COc1ccc(C2Nc3cc(Cl)ccc3C3=NCCN32)cc1OC (configuration not stated)
Percent Effect [1]: -3.07%
Percent Effect [2]: -59.6%

Cc1ccc(NC(=O)NC(C)c2nc[nH]n2)s1 (configuration not stated)
Percent Effect [1]: 3.94%
Percent Effect [2]: 17.2%

Cc1n[nH]c(=O)c2c(NC(=O)CN3CCC(O)CC3)oc(C)c12
Percent Effect [1]: 1.28%
Percent Effect [2]: -66.6%

CC(Cn1cccn1)NC(=O)N(C)Cc1ccc(Cl)s1 (configuration not stated)
Percent Effect [1]: -7.31%
Percent Effect [2]: -6.54%

c1cnc(NCc2ncn3c2CN(Cc2cccnc2)CCC3)nc1
Percent Effect [1]: -2.66%
Percent Effect [2]: -5.14%

Cc1ccc(NC(=O)N(C)Cc2cnn(C)c2)cc1OCC(F)F
Percent Effect [1]: 5.84%
Percent Effect [2]: -4.22%

Fc1cccc(-c2nc(CN3CCn4c(nnc4C4CC4)C3)co2)c1
Percent Effect [1]: 6.1%
Percent Effect [2]: -39.6%

CN(CC1COc2ccccc2O1)C(=O)NCCCn1ccnc1 (configuration not stated)
Percent Effect [1]: -0.767%
Percent Effect [2]: 11.4%

CCc1cccc(N2CCC(NC(=O)c3ccc(=O)[nH]n3)CC2)c1
Percent Effect [1]: 3.83%
Percent Effect [2]: -1.12%

Cc1cc(C[S+]([O-])CC(=O)Nc2c(C)cccc2C)no1 (configuration not stated)
Percent Effect [1]: -6.04%
Percent Effect [2]: 17%

COCC1CN(Cc2ccc(C)o2)Cc2nnn(CC3CC3)c21 (configuration not stated)
Percent Effect [1]: -0.416%
Percent Effect [2]: -35.9%

CC1CN(C(=O)CN(Cc2ccco2)C2CC2)CCO1 (configuration not stated)
Percent Effect [1]: 3.17%
Percent Effect [2]: 18.9%

CC(C)n1ccc(-c2cc(C(=O)N3CCCC3)c3ccccn23)n1
Percent Effect [1]: 2.64%
Percent Effect [2]: -41.4%

CN1CC(=O)N(c2ccccc2)CC12CCN(Cc1cccnc1)C2 (configuration not stated)
Percent Effect [1]: -5.22%
Percent Effect [2]: -7.54%

O=C(COc1coc(CN2CCCCC2)cc1=O)Nc1ccccc1Cl
Percent Effect [1]: 0.319%
Percent Effect [2]: -4.27%

CC(C)C(=O)N1CCN(Cc2csc(-c3ncccn3)n2)CC1
Percent Effect [1]: -4.22%
Percent Effect [2]: 0.445%

CN1CCC(C(=O)NCc2nncn2-c2ccccc2)CC1=O (configuration not stated)
Percent Effect [1]: -4.57%
Percent Effect [2]: 18.1%

Cc1nc2c(c(NC3CC3)n1)CCN(C(=O)C(C)(C)O)CC2
Percent Effect [1]: 3.74%
Percent Effect [2]: -3.14%

CCc1nc(CN2CCCN(C(=O)C(C)n3cncn3)CC2)cs1 (configuration not stated)
Percent Effect [1]: -3.06%
Percent Effect [2]: 9.04%

CCC1CN(CC(=O)Nc2sccc2C#N)CCO1 (configuration not stated)
Percent Effect [1]: -2.46%
Percent Effect [2]: 32.6%

NC[C@H]1CC[C@H](C(NC(=O)c2cccc(F)c2)c2ccccn2)CC1 (some centres not stated)
Percent Effect [1]: -0.28%
Percent Effect [2]: -71.9%

Cc1ccc(CN(C)CC(=O)NC2(C)CCS(=O)(=O)C2)cc1 (configuration not stated)
Percent Effect [1]: 1.84%
Percent Effect [2]: -25.3%

CC(=O)NCCNC(=O)c1sc(-c2ccc(C)cc2C)nc1C
Percent Effect [1]: 3%
Percent Effect [2]: 2.48%

CC(=O)c1c(F)cccc1N1CCC(Cc2cccnc2)CC1
Percent Effect [1]: 0.661%
Percent Effect [2]: -24.5%

CCn1ccnc1CN(C)CC1CCCN1c1cccnn1 (configuration not stated)
Percent Effect [1]: 7.69%
Percent Effect [2]: -26.1%
